This passage reports inhibition results from PubChem BioAssay AID1259417 (TB Discovery Research, Infectious Disease Research Institute, 2018).

In all, about 1,100 compounds went through this assay and about 760 (69%) were called active. How the calls were made is not given here. The set was probably picked from earlier hits. This is one part of the list.

In general, inhibition refers to the change of the read-out against control, counted positive when it falls.

The nature of this assay: M. tuberculosis growth inhibition, HTS (AID 1259417).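 Further: bacteria grown with compound for 5 days at 37 °C.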 Conditions: stronger effect = higher value, concentration not given here.
[1] abbreviates: M. tuberculosis DsRed fluorescence growth inhibition.
Where [2] appears, read: M. tuberculosis growth inhibition.

Turning to `Cc1nc2ccc(C(=O)OCc3nnc(-c4ccccc4)o3)cc2nc1C`, the inhibition was -4.41% (inactive) under setting [1] and 0.442% under setting [2].
For the compound `Cc1ccc(C)c(-c2nnc(NC(=O)c3cccc4ccccc34)o2)c1`, the inhibition is -3.96% (inactive) under setting [1] and -5.52% under setting [2].
For the compound `CC(C)COc1ccc(-c2nn(-c3ccccc3)cc2C(=O)Nc2nccs2)cc1`, the inhibition is 2.38% (inactive) under setting [1] and -24.1% under setting [2].
Turning to `Cc1[nH]c2ccccc2c1SCCNC(=O)c1cc2ccccc2oc1=O`, the inhibition was 5.93% (inactive) under setting [1] and 16.9% under setting [2].
Take `O=C(CSc1nnc(-c2cccs2)o1)OC1CCCCC1`: the inhibition is 28.2% (active) under setting [1] and 52.1% under setting [2].
In the case of `O=C(NC(=S)N1CCc2ccccc21)c1ccccc1`, the inhibition by setting is: under setting [1], 20.8% (inactive); under setting [2], 20.4%.
For the compound `Cc1cc(OCCCn2ccnc2)ccc1Cl`, the inhibition under setting [1] is 98.9% (active) and the inhibition under setting [2] was 99.6%.
Turning to `CCOC(=O)CSc1nnc(-c2ccc(OC)cc2OC)o1`, the inhibition reads like this: under setting [1], 42.1% (active); under setting [2], 70.4%.
For `Cc1nn(-c2nc3ccccc3[nH]2)c(N)c1-c1ccccc1`, the inhibition is 50.6% (active) under setting [1] and 84.2% under setting [2].
On to `NNC(=O)c1ccc(-c2ccccc2Cl)o1`, for which the inhibition under setting [1] was -6.57% (inactive) and the inhibition under setting [2] is 6.08%.
The matching figures for `N#Cc1cc2c(ccc3ccccc32)oc1=O`: 17.3% (active) and 55.9%.
As to `Cc1ccc(-c2nsc(SCC(=O)Nc3ccc4c(c3)OCO4)n2)cc1`, the inhibition under setting [1] is 9.75% (inactive) and the inhibition under setting [2] was 1.51%.
As to `CCOC(=O)COc1ccc(S(=O)(=O)Nc2ccc(C)c(C)c2)cc1`, the inhibition is -1.13% (inactive) under setting [1] and 22% under setting [2].
As for `CCc1ccc(/C=c2\s/c(=C/C(=O)C(C)(C)C)[nH]c2=O)cc1`, the inhibition was 99.8% (active) under setting [1] and 99.5% under setting [2].
`Cc1cccc2sc(N(CCCn3ccnc3)C(=O)c3ccco3)nc12`: the inhibition was 98.6% (active) under setting [1] and 99.8% under setting [2].
With `COc1cccc(C(=O)Nc2nnc(-c3ccc(Cl)cc3)o2)c1`, the inhibition was 35.6% (active) under setting [1] and 70.5% under setting [2].
Consider `CCC(C)c1ccc(OCCn2ccnc2)cc1` (stereo not given), for which the inhibition by setting is: under setting [1], 99.2% (active); under setting [2], 99.6%.
Turning to `Cc1cc(C)cc(COc2ccc3c(C)c(CCC(=O)O)c(=O)oc3c2C)c1`, the inhibition by setting is: under setting [1], 13.5% (inactive); under setting [2], -13.6%.
The matching figures for `CC1CCCN(CCC(=O)c2ccc(Br)cc2)C1` (stereo not given): 72.2% (active) and 84.5%.
Consider `O=C(CSc1ccc(Br)cc1)Nc1cccc(Cl)c1`, for which the inhibition was 7.93% (inactive) under setting [1] and 16.8% under setting [2].
The like results for `Fc1cccc2sc(Nc3nc(-c4ccccn4)cs3)nc12` were, in that order, 99.5% (active) and 101%.
With `Cc1ccc(C(=O)Nc2ccc([N+](=O)[O-])cc2C)cc1I`, the inhibition is, setting by setting: under setting [1], 97.4% (active); under setting [2], 83.2%.
Take `COc1ccc(Cn2c(=O)c3c(n4cnnc24)-c2ccccc2CC32CCCCC2)cc1`: the inhibition reads like this: under setting [1], 21.7% (inactive); under setting [2], 2.83%.
Take `CCOC(=O)COc1ccc2c(=O)c(-c3ccccc3F)coc2c1C`: the inhibition is, setting by setting: under setting [1], 77.2% (active); under setting [2], 94.8%.
The matching figures for `COC(=O)COc1ccc(NC(=O)c2ccccc2I)cc1`: 61.7% (active) and 81.3%.
For the compound `O=C(Oc1cccc2cccnc12)c1ccc(S(=O)(=O)N2CCCCC2)cc1`, the inhibition was 99.4% (active) under setting [1] and 100% under setting [2].
For `O=C(Nc1ncc(Cc2cccc(C(F)(F)F)c2)s1)c1cccs1`, the inhibition runs as follows: under setting [1], 24.1% (inactive); under setting [2], 23.5%.
Take `CO[C@H]1C=CO[C@@]2(C)Oc3c(C)c(O)c4c(O)c(c5c(c4c3C2=O)=NC2(CCN(CC(C)C)CC2)N=5)NC(=O)C(C)=CC=C[C@H](C)[C@H](O)[C@@H](C)[C@@H](O)[C@@H](C)[C@H](OC(C)=O)[C@@H]1C`: the inhibition runs as follows: under setting [1], 100% (active); under setting [2], 101%.
As for `O=C(CCN1C(=O)c2ccccc2C1=O)Oc1cccc2cccnc12`, the inhibition under setting [1] is 99.5% (active) and the inhibition under setting [2] worked out at 100%.
`CCC1CCCCN1C(=S)NC(=O)c1ccc(F)cc1` (stereo not given): the inhibition under setting [1] was 7.93% (inactive) and the inhibition under setting [2] was 0.813%.
With `O=C(C=Cc1ccccc1)Nc1nnc(-c2ccc3c(c2)CCCC3)o1`, the inhibition is, setting by setting: under setting [1], 8.27% (inactive); under setting [2], 19.3%.
Regarding `O=C(Cc1ccc(F)cc1)Nc1ccc(Cl)c(C(F)(F)F)c1`, the inhibition was 50.9% (active) under setting [1] and 31.5% under setting [2].
For the compound `Cc1cc(OCc2nnc(SCC(=O)OC3CCCCC3)o2)ccc1Cl`, the inhibition by setting is: under setting [1], 94% (active); under setting [2], 94.6%.
For the compound `O=c1[nH]c(C=Cc2cccc3ccccc23)nc(O)c1[N+](=O)[O-]`, the inhibition is 3.53% (inactive) under setting [1] and 9.27% under setting [2].
As to `O=C(CC12CC3CC(CC(C3)C1)C2)Nc1ccc2ccccc2c1`, the inhibition under setting [1] is 99.1% (active) and the inhibition under setting [2] amounted to 96.6%.
For `COc1cc(CNC23CC4CC(CC(C4)C2)C3)ccc1OCc1ccccc1`, the inhibition reads like this: under setting [1], 99.4% (active); under setting [2], 96.2%.
The matching figures for `CSc1nsc(SCC(=O)Nc2ccc(OC(C)=O)cc2)n1`: 8.33% (inactive) and 24.6%.
The matching figures for `Cc1cc2c(cc1C)N(Cc1ccc(C(C)(C)C)cc1)C1=NCCCN12`: 95% (active) and 99.7%.
Turning to `CC(C)C(=O)N1CCN(c2ccccc2NC(=O)c2ccc([N+](=O)[O-])o2)CC1`, the inhibition runs as follows: under setting [1], 19.7% (inactive); under setting [2], 5.43%.
The matching figures for `Cc1ccc(Cn2c(=N)n(CC(O)c3ccc(Cl)c(Cl)c3)c3ccccc32)cc1` (stereo not given): 99.8% (active) and 98.9%.
For `CC(NC(=O)Nc1cccc(C(F)(F)F)c1)C1CC2CCC1C2` (stereo not given), the inhibition is, setting by setting: under setting [1], 98.8% (active); under setting [2], 99.4%.
The matching figures for `Cc1ccc(S/C=C\C(=O)c2ccccc2)cc1`: 36.8% (active) and 37.6%.
In the case of `COc1ccc(C)cc1NC(=O)c1ccc(Cc2ccc(C)cc2)o1`, the inhibition reads like this: under setting [1], 98.3% (active); under setting [2], 101%.
Take `Cc1ccc(CN=c2c([N+](=O)[O-])nn(-c3cccc(Cl)c3)n2O)cc1`: the inhibition runs as follows: under setting [1], 99.8% (active); under setting [2], 100%.
Take `CC(=O)Nc1nc2ccccc2n1Cc1ccccc1`: the inhibition under setting [1] is 81.5% (active) and the inhibition under setting [2] came to 85.5%.
Turning to `Cc1ccc(C(=O)Nc2nnc(C3=COCCO3)o2)cc1`, the inhibition is 11.3% (inactive) under setting [1] and -5.11% under setting [2].
For `O=c1nc2c(O)cccn2c2c1c(=O)[nH]c1ccccc12`, the inhibition is -3.23% (inactive) under setting [1] and -27.6% under setting [2].
Consider `CCOC(=O)Cn1nnc(-c2ccc(OCc3ccccc3C)cc2)n1`, for which the inhibition was 91.8% (active) under setting [1] and 96.9% under setting [2].
The matching figures for `COc1ccc(CNC(=O)c2c(N)nc3sc4c(c3c2C(F)(F)F)CCC4)cc1`: 4.42% (inactive) and -3.32%.
On to `COc1ccc(C(=O)C(CN2CCOCC2)c2ccccc2)cc1` (stereo not given), for which the inhibition under setting [1] was 42.8% (active) and the inhibition under setting [2] is 77%.
`CC(=O)Nc1nc2ccccc2n1CCOc1ccccc1`: the inhibition is, setting by setting: under setting [1], 93% (active); under setting [2], 92.9%.
The matching figures for `O=C(NC12CC3CC(CC(C3)C1)C2)N1CCN(c2cccc(C(F)(F)F)c2)CC1`: 100% (active) and 94.4%.
For `CN(C)c1ccc(CNC23CC4CC(CC(C4)C2)C3)cc1`, the inhibition runs as follows: under setting [1], 98.9% (active); under setting [2], 95.5%.
As for `CN1CCN(c2cc(-c3ccccc3)nc3c(C(F)(F)F)cccc23)CC1`, the inhibition under setting [1] is 93% (active) and the inhibition under setting [2] was 71%.
Consider `CC1CC(C)CN(C(=O)c2ccc(CNc3c(N4CCCC4)c(=O)c3=O)cc2)C1` (stereo not given), for which the inhibition is, setting by setting: under setting [1], 97.5% (active); under setting [2], 90%.
Turning to `COc1c(N2CCNC(C)C2)c(F)cc2c(=O)c(C(=O)O)cn(C3CC3)c12` (stereo not given), the inhibition under setting [1] was 99.5% (active) and the inhibition under setting [2] worked out at 101%.
With `Cc1ccc(OCCN2CCN(c3nc(NCc4ccccc4)c4ccccc4n3)CC2)cc1`, the inhibition is, setting by setting: under setting [1], -1.14% (inactive); under setting [2], -0.136%.
Turning to `CCOC(=O)C(Cc1ccccc1)C(=O)Nc1cccc2ccccc12` (stereo not given), the inhibition is, setting by setting: under setting [1], -0.257% (inactive); under setting [2], -5.18%.
The matching figures for `O=C(CCOc1ccccc1)Nc1nnc(-c2cc(Cl)ccc2Cl)o1`: 1.59% (inactive) and -1.65%.
As for `Nc1ccccc1Nc1ccccc1`, the inhibition runs as follows: under setting [1], 98.6% (active); under setting [2], 98.4%.
The matching figures for `COC(=O)CSc1nc(N2CCCCC2)c2c(c1C#N)CCCC2`: 26.1% (active) and 78.9%.
Take `Cc1cccc(NC(=O)c2cc(-c3cccs3)nc3ccccc23)n1`: the inhibition was 8.52% (inactive) under setting [1] and 22.7% under setting [2].
Consider `COC(=O)c1ccc(NC(=O)CSc2nc(-c3ccccc3C)ns2)cc1`, for which the inhibition under setting [1] is 15.6% (active) and the inhibition under setting [2] turned out to be 32.6%.
The like results for `O=C(Nc1cccc(Br)c1)c1ccc(-c2ccc(Cl)cc2)o1` were, in that order, 8.23% (inactive) and 21%.
In the case of `O=C(Nc1sc2c(c1C(=O)NCc1ccco1)CCC2)c1ccccc1[N+](=O)[O-]`, the inhibition was 3.29% (inactive) under setting [1] and -5.87% under setting [2].
